Molecules are shown by their SMILES. Hit rate of the full screen: of about 65,000 compounds, about 2,100 (3.2%) showed an effect of 50% or more. The median lay at about -52%. The sample as a whole holds a higher share of strong results than the screen did.

This assay concerns Plasmodium falciparum. The assay is described as follows: Screen against P. falciparum Asexual Blood Stage (ABS), at 5uM. The class given is functional, Dd2. The conditions noted are these: tested at 5 uM.
Regarding `Cc1ccc(-c2nc(CSCCC(=O)NC(N)=O)co2)cc1`, the INHIBITION is given as -132%.

With `Cc1ccccc1CN1CCCC1c1cncc(Nc2nncs2)n1` (stereo unspecified), the INHIBITION was -20.5%.

As to `Cc1cc(C(=O)N[C@H]2CN(CCO)C[C@@H]2C2CC2)sc1C`, the INHIBITION turned out to be 60.8%.

In the case of `COc1cc(CNC(C)c2ccc(F)c(F)c2)cc2c1OCCO2` (stereo unspecified), the INHIBITION came out at -7.66%.

As to `CCn1cc(S(=O)(=O)N2CCC(C)Sc3ccccc32)cn1` (stereo unspecified), the INHIBITION is -0.433%.

Regarding `CN1CCO[C@@H]2CN(S(=O)(=O)c3ccc(F)cc3)CC[C@@H]2C1`, the INHIBITION was 62.7%.

Turning to `Cn1cnnc1C1CCCN(C(=O)NCCCn2cccn2)C1` (stereo unspecified), the INHIBITION is recorded as -205%.

Consider `COc1cc(CNCc2ccc(NC(=O)NC(C)C)cc2)cc(OC)c1`, for which the INHIBITION is reported as -65.3%.

In the case of `OCc1cn([C@@H]2c3ccccc3C3(CCNCC3)[C@H]2O)nn1`, the INHIBITION is reported as -114%.

For the compound `COCc1nc(C(=O)N2CCCC(n3ccnc3)C2)cs1` (stereo unspecified), the INHIBITION was -141%.

For `CNC(=O)[C@H]1C[C@H]2CN(C(=O)NC(C)C)C[C@@H]1O2`, the INHIBITION is reported as -50%.

With `Cc1noc(C)c1CN(C)C(=O)NC1CCOCC1`, the INHIBITION was found to be 16%.

As for `N#Cc1ccc(N2CCC3(CC2)CC(OCc2cccnc2)CO3)cc1` (stereo unspecified), the INHIBITION is listed as -57.3%.

As to `OC(CNc1ncnc2c1CCNCC2)C(F)(F)F` (stereo unspecified), the INHIBITION is -178%.

For the compound `COc1c(CNC2CCOc3c(Cl)cccc32)c(C)nn1C` (stereo unspecified), the INHIBITION is 10.1%.

For `CCCn1cc(NC(=O)c2cccnc2O)ccc1=O`, the INHIBITION was -8.23%.

On to `CNc1nc(C(=O)N2CCN(c3ccc(Cl)c(Cl)c3)CC2)cs1`, for which the INHIBITION was -3.09%.

Consider `FC(F)(F)c1cccc(C2(CNCc3ccncc3)CCOCC2)c1`, for which the INHIBITION is 51%.

In the case of `CNC(=O)[C@@H](c1ccccc1OC)N1CCC[C@H]1C(=O)NCCN(C)C`, the INHIBITION was -199%.

In the case of `Cc1cc(N2CCCN(c3nc(C)nc(C)c3C)CC2)ccn1`, the INHIBITION was 58%.

As to `c1cnn(CC2CN(Cc3csc(C4CCCCC4)n3)CCO2)c1` (stereo unspecified), the INHIBITION is recorded as -70%.

On to `COc1ccc(C(=O)N2Cc3cc(C)ccc3OCC2CN(C)C)cc1` (stereo unspecified), for which the INHIBITION is 17.9%.

On to `O=S1(=O)CCC(CNS(=O)(=O)N2CCc3ccccc3C2)C1` (stereo unspecified), for which the INHIBITION is listed as -114%.

`CN(C)CCCNC(=O)c1cc(-c2ccc3c(c2)CCO3)n[nH]1`: the INHIBITION is listed as -55.4%.

Consider `CN1CCCC1CNC(=O)CCOc1ccc(Cl)cc1` (stereo unspecified), for which the INHIBITION was determined as 67.9%.

As to `CCn1nccc1CNC(=O)Cn1cc2c(n1)c(C)nn2C(C)C`, the INHIBITION is given as -127%.

Take `CCN(C(=O)CN1CCn2c(nnc2C2CC2)C1)C1=CCCCC1`: the INHIBITION is -67.6%.

With `CCCN(CCC)c1ncc(S(=O)(=O)c2ccc(OC)cc2)c(N)n1`, the INHIBITION is on record as 67.6%.

`CC1CCN(S(=O)(=O)c2cccnc2)c2ccccc2S1` (stereo unspecified): the INHIBITION is 55%.

Consider `Cn1ccnc1CN1CCC2(CC1)COCCN(c1ncccn1)C2`, for which the INHIBITION was -9.16%.

On to `Cc1cc(-c2cccc3c2CCNC3)cnc1-n1cnnc1`, for which the INHIBITION amounted to -24.9%.

Turning to `Cc1csc2c(C3CCCN(C(=O)CCn4ccnc4)C3)nc(C)n12` (stereo unspecified), the INHIBITION is recorded as -97.3%.

Take `COc1cc(C)ccc1OCC(=O)Nc1ccnc(OCCN(C)C)c1`: the INHIBITION is -18.6%.

Turning to `CC1(C)CN(CCC(=O)NCc2cccc(Cl)c2)CC[C@]1(C)O`, the INHIBITION worked out at 53.1%.

`COc1ncccc1C(=O)N1CC[C@H]2C[C@H](c3ccncn3)O[C@@H]2C1`: the INHIBITION was -27.7%.

With `CN(C)c1nc2c(c(N3CCC4(CC3)CNC(=O)C4)n1)CCCC2`, the INHIBITION is -6.41%.

In the case of `COc1ccc(Oc2ncccc2F)cc1CN1CCCC1`, the INHIBITION is on record as 15.9%.

`Cn1ccnc1C(O)(CCNCc1ccco1)C(F)(F)F` (stereo unspecified): the INHIBITION amounted to 64.6%.

For the compound `CCN1CCN2CCCN(S(=O)(=O)c3ccc(S(C)(=O)=O)cc3)C2C1=O` (stereo unspecified), the INHIBITION was 20.7%.

Turning to `CN(C)CCN1CCOCC2(CCCN(C(=O)c3ccccn3)C2)C1` (stereo unspecified), the INHIBITION was -26.3%.

In the case of `COc1cccc(CN2CC(=O)N(c3ccccc3C)CC2C)c1OC` (stereo unspecified), the INHIBITION was determined as 53.8%.

On to `CCC1(CNCc2ncc[nH]2)CCCC1`, for which the INHIBITION is recorded as 67%.

As for `CCc1nnc(Nc2cccc(C3CCN(CC4CC4)CC3)n2)s1`, the INHIBITION was 3.36%.

With `COc1ccc(F)c(CN2CCCC(O)(CNCc3ccon3)C2=O)c1` (stereo unspecified), the INHIBITION was -19%.

In the case of `CC(=O)c1c(C)nn(CC(=O)N2CCCC2c2ccc(C(N)=O)s2)c1C` (stereo unspecified), the INHIBITION is given as -149%.

As to `Cc1cccc(C(C(=O)N(C)Cc2ccon2)N(C)C)c1` (stereo unspecified), the INHIBITION is -2.4%.

For the compound `O=C(C1CC1)N1CC[C@H](c2nc3ccccc3o2)C1`, the INHIBITION was determined as 50.1%.

Take `OCCOc1ccccc1CN1CCCC(O)(CO)C1` (stereo unspecified): the INHIBITION is given as -48.1%.

For `CC(=O)NCC(=O)N1CCC(C2CCN(Cc3ccc(Cl)cc3)C2)CC1` (stereo unspecified), the INHIBITION is recorded as 5.47%.

Take `CCC(=O)N1CCCC1c1ccsc1` (stereo unspecified): the INHIBITION is reported as -72.1%.

Turning to `Cc1ncc(C(=O)N2CCCC2(C)C(=O)N2CCOCC2)c(C)n1` (stereo unspecified), the INHIBITION is -32.2%.

As for `O=C(O)Cn1nc(C2CC2)c2c(-c3cccs3)ccnc21`, the INHIBITION is -7.45%.

For the compound `O=C(COc1ccc2c(c1)CCC2)NS(=O)(=O)c1cncc(Br)c1`, the INHIBITION came to -108%.

On to `O=C(NCc1cc[nH]n1)NCC(c1ccc(F)cc1)N1CCOCC1` (stereo unspecified), for which the INHIBITION is given as -39%.

For the compound `CC(C)(C)c1cc(C(=O)NCCN2CCCS2(=O)=O)[nH]n1`, the INHIBITION was found to be 34.4%.

On to `Cc1n[nH]c(C)c1C1COCCN1C(=O)Cc1ccccc1F` (stereo unspecified), for which the INHIBITION is -105%.

The record behind these values is ChEMBL document CHEMBL4513216, “Probing the Open Global Health Chemical Diversity Library for Multistage-Active Starting Points for Next-Generation Antimalarials” (ACS Infect Dis, 2020).
